# According to ChEMBL document CHEMBL1157539, “Thousands of chemical starting points for antimalarial lead identification” (Nature, 2010):
# System: Plasmodium falciparum
# Assay: GSK_TCMDC: Inhibition of Plasmodium falciparum Dd2 in whole red blood cells, using parasite LDH activity as an index of growth. Test compounds present at 2uM
# Assay type: functional
row,Structure (SMILES),Inhibition [%]
1,CN(c1ncc(-c2cccc(CNCc3ccccc3O)c2)cn1)C1CCCCC1,71
2,Cc1ccc(F)cc1S(=O)(=O)Nc1ccc(CCN2CCC(N3CCCCC3)CC2)cc1,15
3,CCCNC(=O)C1Cc2c([nH]c3ccc(Br)cc23)C2(CCN(CCc3ccccc3)CC2)N1 (stereo not given),49
4,Clc1cccc(C=NN=c2cc[nH]c3ccccc23)c1,44
5,Cc1cc2c(cc1C(F)(F)F)N(C(=O)Nc1ccc(OCCN(C)C)c(C(F)(F)F)c1)CC2.Cl,23
6,Nc1c2ccccc2nc2ccc(-c3ccccc3)cc12,99
7,CN1CCN(Cc2ccc(-c3ccc4c(Nc5cc(O)c(F)cc5Cl)ccnc4c3)o2)CC1,99
8,COc1ccc(NC(=O)Nc2cccc(-c3cccc(-c4nc5ccccc5[nH]4)c3)c2)cc1,41
9,CC(=O)Oc1c(C2CCN(CCCCNC(=O)c3ccc(NC(=O)c4ccc(Cl)cc4)cc3)CC2)ccc2c1CCCC2,80
10,O=C(NC1CCCc2ccccc21)[C@@H]1CCCN1C(=O)c1ccc(O)c(-c2ccc(Cl)c(Cl)c2)c1 (stereo not given in full),99
11,CCN(CC)Cc1cc(NC(=O)c2ccccc2O)ccc1Oc1ccc(Cl)cc1.Cl,88
12,COc1cc(NC(=O)c2nn(CCCN3CCC(N4CCCC4)CC3)cc2-c2ccc(Cl)c(Cl)c2)cc(OC)c1OC,100
13,N#Cc1ccc(N2C[C@@H](OCc3ccccc3)C[C@H]2C(=O)NCCC(c2ccccc2)c2ccccc2)c2ccccc12,96
14,CCOc1cc(C(=O)NC2CCN(Cc3ccccc3)CC2)ccc1-c1nc2cc(Cl)ccc2[nH]1,84
15,Cc1cc(N)nc2ccc(-c3ccc(CN)cc3)cc12,93
16,CC(C)N(CC(=O)c1ccc(O)c(C(=O)O)c1)Cc1ccccc1.Cl,26
17,Cl.NC1=NC(CCc2ccccc2)N(c2ccc(Cl)cc2)C(N)=N1 (stereo not given),20
18,COc1ccc2nccc([C@@H](O)CN3CCC(NC(=O)C(=O)c4c[nH]c5c(C)cccc45)CC3)c2c1,94
19,Cc1c(F)cc(C(=O)NC2CC2)cc1-c1ccc2c(cnn2S(=O)(=O)c2ccc(F)c(F)c2)c1,76
20,O=C(O)C(F)(F)F.Oc1ccc(CCNc2nc(NCCOc3cccc4ccccc34)nc(N3CCNCC3)n2)cc1,8

row,Structure (SMILES),Inhibition [%]
1,Cc1ccc(CNc2ccc3ncc(-c4cccc(C(=O)NCCN(C)C)c4)n3n2)c(C)c1,78
2,CCN(CC)C(=O)c1cccc(C=Cc2ccc(-c3c(C)[nH]c(C)c(Cl)c3=O)cc2)c1,96
3,Cc1cc(NCCC(=O)Nc2ccccc2)nc(NCCc2ccc(F)cc2)n1.O=C(O)C(F)(F)F,43
4,CCn1ccc2c(N3CCCCS3(=O)=O)cc(C(=O)N[C@@H](Cc3ccccc3)[C@H](O)CNC(C)(C)c3cccc(C(F)(F)F)c3)cc21,98
5,CCc1ccc2c(c1O)CCN(C)C2Cc1ccccc1Cl.Cl (stereo not given),99
6,COc1ccc(C(=O)NC(Nc2ccc([N+](=O)[O-])cc2)C(Cl)(Cl)Cl)cc1 (stereo not given),83
7,CN1CCN(c2ccnc3cc4c(cc23)N(C(=O)Nc2ccc3c(c2)CCCC3=O)CC4)CC1.Cl,64
8,O=C(Cc1ccc(Cl)cc1)Nc1cc(Cl)ccc1Cn1cnc(N2CCNCC2)cc1=O.O=C(O)C(F)(F)F,2
9,COc1ccc(Br)cc1/C=C/C(=O)Nc1ccc2c(c1)CCCN(C)C2,10
10,COc1ccccc1N1CCN(CCCCN(C(=O)Nc2cccc(Cl)c2)C(=O)Nc2cccc(Cl)c2)CC1.Cl,65
11,CCOC(=O)c1ccc(N2CCCCC2)c(NC(=O)C(Cl)(Cl)Cl)c1,97
12,COc1ccc(NC(=O)/C=C/c2ccccc2Cl)cc1OCCN1CCC(O)(c2ccc(Cl)c(C(F)(F)F)c2)CC1.Cl,9
13,O=C(/C=C/c1ccc(Cl)c(Cl)c1)NCCCCCN1CCC(NC(=O)Nc2cc(Cl)ccc2Cl)CC1,31
14,COc1ccc(N2CCN(CCCCNC(=O)c3ccc(NC(=O)c4ccc(C(F)(F)F)cc4)cc3)CC2)c(OC)c1,8
15,COc1ccc2nc(C)cc(Nc3ccc(Oc4ccc(Cl)cc4)c(Cl)c3)c2c1,100
16,FC(F)(F)c1ccc2[nH]ccc(=NN=Cc3ccc(Cl)cc3)c2c1,53
17,COc1ccccc1NC(=O)Nc1cccc(-c2cccc(-c3nc4cccc(C)c4[nH]3)c2)c1,90
18,FC(F)(F)c1ccc2[nH]c(-c3ccc(-c4cccc(CNCC5CCCO5)c4)s3)nc2c1.O=C(O)C(F)(F)F (stereo not given),99
19,COc1cc(Nc2nc(N)c3cc(OC)c(OC)cc3n2)cc(OC)c1.Cl,100
20,O=C(Nc1ccc(C(F)(F)F)cc1)c1cccc(S(=O)(=O)NC2CCN(CC3CCCCC3)C2)c1.O=C(O)C(F)(F)F (stereo not given),10

# System: HepG2
# Assay: GSK_TCMDC: Percent inhibition of human HepG2 cell line. Test compounds present at 10uM.
# Assay type: functional
row,Structure (SMILES),Inhibition [%]
1,CN(c1ncc(-c2cccc(CNCc3ccccc3O)c2)cn1)C1CCCCC1,12
2,Cc1ccc(F)cc1S(=O)(=O)Nc1ccc(CCN2CCC(N3CCCCC3)CC2)cc1,25
3,CCCNC(=O)C1Cc2c([nH]c3ccc(Br)cc23)C2(CCN(CCc3ccccc3)CC2)N1 (stereo not given),16
4,Clc1cccc(C=NN=c2cc[nH]c3ccccc23)c1,5
5,Cc1cc2c(cc1C(F)(F)F)N(C(=O)Nc1ccc(OCCN(C)C)c(C(F)(F)F)c1)CC2.Cl,38
6,Nc1c2ccccc2nc2ccc(-c3ccccc3)cc12,100
7,CN1CCN(Cc2ccc(-c3ccc4c(Nc5cc(O)c(F)cc5Cl)ccnc4c3)o2)CC1,27
8,COc1ccc(NC(=O)Nc2cccc(-c3cccc(-c4nc5ccccc5[nH]4)c3)c2)cc1,41
9,CC(=O)Oc1c(C2CCN(CCCCNC(=O)c3ccc(NC(=O)c4ccc(Cl)cc4)cc3)CC2)ccc2c1CCCC2,21
10,O=C(NC1CCCc2ccccc21)[C@@H]1CCCN1C(=O)c1ccc(O)c(-c2ccc(Cl)c(Cl)c2)c1 (stereo not given in full),0
11,CCN(CC)Cc1cc(NC(=O)c2ccccc2O)ccc1Oc1ccc(Cl)cc1.Cl,32
12,COc1cc(NC(=O)c2nn(CCCN3CCC(N4CCCC4)CC3)cc2-c2ccc(Cl)c(Cl)c2)cc(OC)c1OC,76
13,N#Cc1ccc(N2C[C@@H](OCc3ccccc3)C[C@H]2C(=O)NCCC(c2ccccc2)c2ccccc2)c2ccccc12,11
14,CCOc1cc(C(=O)NC2CCN(Cc3ccccc3)CC2)ccc1-c1nc2cc(Cl)ccc2[nH]1,10
15,Cc1cc(N)nc2ccc(-c3ccc(CN)cc3)cc12,4
16,CC(C)N(CC(=O)c1ccc(O)c(C(=O)O)c1)Cc1ccccc1.Cl,0
17,Cl.NC1=NC(CCc2ccccc2)N(c2ccc(Cl)cc2)C(N)=N1 (stereo not given),2
18,COc1ccc2nccc([C@@H](O)CN3CCC(NC(=O)C(=O)c4c[nH]c5c(C)cccc45)CC3)c2c1,17
19,Cc1c(F)cc(C(=O)NC2CC2)cc1-c1ccc2c(cnn2S(=O)(=O)c2ccc(F)c(F)c2)c1,49
20,O=C(O)C(F)(F)F.Oc1ccc(CCNc2nc(NCCOc3cccc4ccccc34)nc(N3CCNCC3)n2)cc1,21

row,Structure (SMILES),Inhibition [%]
1,Cc1ccc(CNc2ccc3ncc(-c4cccc(C(=O)NCCN(C)C)c4)n3n2)c(C)c1,97
2,CCN(CC)C(=O)c1cccc(C=Cc2ccc(-c3c(C)[nH]c(C)c(Cl)c3=O)cc2)c1,9
3,Cc1cc(NCCC(=O)Nc2ccccc2)nc(NCCc2ccc(F)cc2)n1.O=C(O)C(F)(F)F,26
4,CCn1ccc2c(N3CCCCS3(=O)=O)cc(C(=O)N[C@@H](Cc3ccccc3)[C@H](O)CNC(C)(C)c3cccc(C(F)(F)F)c3)cc21,6
5,CCc1ccc2c(c1O)CCN(C)C2Cc1ccccc1Cl.Cl (stereo not given),13
6,COc1ccc(C(=O)NC(Nc2ccc([N+](=O)[O-])cc2)C(Cl)(Cl)Cl)cc1 (stereo not given),15
7,CN1CCN(c2ccnc3cc4c(cc23)N(C(=O)Nc2ccc3c(c2)CCCC3=O)CC4)CC1.Cl,5
8,O=C(Cc1ccc(Cl)cc1)Nc1cc(Cl)ccc1Cn1cnc(N2CCNCC2)cc1=O.O=C(O)C(F)(F)F,9
9,COc1ccc(Br)cc1/C=C/C(=O)Nc1ccc2c(c1)CCCN(C)C2,8
10,COc1ccccc1N1CCN(CCCCN(C(=O)Nc2cccc(Cl)c2)C(=O)Nc2cccc(Cl)c2)CC1.Cl,4
11,CCOC(=O)c1ccc(N2CCCCC2)c(NC(=O)C(Cl)(Cl)Cl)c1,11
12,COc1ccc(NC(=O)/C=C/c2ccccc2Cl)cc1OCCN1CCC(O)(c2ccc(Cl)c(C(F)(F)F)c2)CC1.Cl,37
13,O=C(/C=C/c1ccc(Cl)c(Cl)c1)NCCCCCN1CCC(NC(=O)Nc2cc(Cl)ccc2Cl)CC1,99
14,COc1ccc(N2CCN(CCCCNC(=O)c3ccc(NC(=O)c4ccc(C(F)(F)F)cc4)cc3)CC2)c(OC)c1,4
15,COc1ccc2nc(C)cc(Nc3ccc(Oc4ccc(Cl)cc4)c(Cl)c3)c2c1,48
16,FC(F)(F)c1ccc2[nH]ccc(=NN=Cc3ccc(Cl)cc3)c2c1,5
17,COc1ccccc1NC(=O)Nc1cccc(-c2cccc(-c3nc4cccc(C)c4[nH]3)c2)c1,11
18,FC(F)(F)c1ccc2[nH]c(-c3ccc(-c4cccc(CNCC5CCCO5)c4)s3)nc2c1.O=C(O)C(F)(F)F (stereo not given),37
19,COc1cc(Nc2nc(N)c3cc(OC)c(OC)cc3n2)cc(OC)c1.Cl,7
20,O=C(Nc1ccc(C(F)(F)F)cc1)c1cccc(S(=O)(=O)NC2CCN(CC3CCCCC3)C2)c1.O=C(O)C(F)(F)F (stereo not given),32
